Experimental data from PubChem BioAssay (NCI).
The panel holds about 79,000 compounds, 15% with a hit somewhere; the sample as a whole holds those more often. A number with no mark means an inactive call. Active and inactive are the calls of the source. Rule as the data show it: active = growth inhibition above about 70%; inactive = the rest.

Tests used:
[1] = NCI Yeast Anticancer Drug Screen. Data for the rad50 strain (AID 155);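 also: 0% = growth of vehicle-only cultures of the same strain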; conditions: S. cerevisiae rad50 strain growth inhibition; at 50.0 µM; hits give high values
In short: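 Cells are treated with compound, grown, and their growth is then scored against vehicle-only cultures of the same repair-deficient yeast strain.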

[2] = NCI Yeast Anticancer Drug Screen. Data for the mec2-1 strain (AID 157); conditions: S. cerevisiae mec2-1 strain, at 50.0 µM, hits give high values
In short: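 Each compound was tested on mec2-1 yeast, a strain altered in DNA damage repair or cell cycle control. Growth inhibition is reported relative to vehicle.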

[3] = NCI Yeast Anticancer Drug Screen. Data for the sgs1 mgt1 strain (AID 161);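 also: 0% = growth of cultures given vehicle only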; conditions: S. cerevisiae sgs1 mgt1 strain, at 50.0 µM, hits give high values
In short: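 Genetically altered yeast, compound exposure, growth inhibition relative to vehicle.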

[4] = NCI Yeast Anticancer Drug Screen. Data for the cln2 rad14 strain (AID 165);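 also: 0% = growth equal to vehicle treated cultures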; conditions: S. cerevisiae cln2 rad14 strain, at 50.0 µM, hits give high values
In short: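 Test compounds were added to cln2 rad14 yeast cultures; inhibition of growth was then determined by comparison with vehicle treatment.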

[5] = NCI Yeast Anticancer Drug Screen. Data for the bub3 strain (AID 167); conditions: S. cerevisiae bub3 mutant strain, at 50.0 µM, hits give high values
In short: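 Part of a panel of yeast mutants defective in DNA damage repair or cell cycle regulation. Each strain is grown with compound, and inhibition is calculated relative to solvent-treated cultures.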

[6] = NCI Yeast Anticancer Drug Screen. Data for the mlh1 rad18 strain (AID 175); conditions: S. cerevisiae mlh1 rad18 strain growth inhibition; at 50.0 µM; hits give high values
In short: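 Inhibition values reflect reduced growth of mutant yeast versus vehicle-treated controls following compound exposure; the mutations affect DNA damage repair.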

| Structure (SMILES) | growth inhibition [1] | growth inhibition [2] | growth inhibition [3] | growth inhibition [4] | growth inhibition [5] | growth inhibition [6] |
| --- | --- | --- | --- | --- | --- | --- |
| O=c1cc(-c2ccccc2)[nH]c(=S)[nH]1 | -13.4% | -11.9% | 8.65% | -24.8% | 9.1% | -9.55% |
| CC(C(=O)O)(C1CCCCC1)C1(O)CCCCC1 (stereo not drawn) | 29.8% | 45.5% | 39.9% | 59.5% | 62.5% | 29.5% |
| Nc1ccc(C(=O)c2ccc(N)c(Br)c2)cc1Br | 15% | -0.85% | 6.6% | -77.9% | 43.3% | 4.05% |
| O=C(CS)Nc1ccc2ccccc2c1 | 3.5% | -0.85% | 22% | -36.9% | -7.85% | -1.15% |
| O=C(CN1CCNCC1)N1CCOCC1 | -25.6% | -25.1% | -17.8% | -23.9% | -16.7% | -13.8% |
| C=CC[N+](C)(C)C | 6.75% | -27.9% | 5.75% | 7.7% | 14.2% | 7.4% |
| CCOc1ccc(/C=N/N=C(N)N)cc1OCC | -31.4% | -18% | -17.6% | -53.4% | -8.4% | -11.9% |
| CC(=O)/C(Cc1ccccc1)=N/O | 10.7% | 4.55% | 15.8% | -4% | -2.1% | 2.15% |
| O=c1[nH][nH]c(=O)c2cc([N+](=O)[O-])ccc12 | 32.9% | 11.6% | 1.7% | -67.7% | -15% | 18.1% |
| COc1cc(C(=O)N/N=C/c2cccc([N+](=O)[O-])c2)cc(OC)c1OC | -5.5% | -13.4% | -41.9% | 24.4% | -39.2% | -64.5% |
| COc1cc(C(=O)NC(=S)Nc2ccc3ccccc3c2)cc(OC)c1OC | 11.3% | 2.6% | 6.25% | -6.15% | -3.4% | 13.1% |
| CC(=O)OCC(=O)[C@@]1(O)CC[C@H]2[C@@H]3CC[C@@H]4C[C@H](O)CC[C@]4(C)[C@H]3C(=O)C[C@@]21C | 19.7% | 7.15% | 25.4% | 7.75% | -2.85% | 20.6% |
| COc1cc2cc(OC(C)=O)c3cc4c(cc3c2c(OC)c1OC)OCO4 | -18.4% | -10.8% | -16.3% | -5.2% | -21.9% | -25.1% |
| CCN1C(=O)/C(=C/C=C/N(C)c2ccccc2)SC1=S | 0.9% | -13.3% | 3.25% | 9.05% | 20.9% | 7.85% |
| N#Cc1ccc(OC(=O)Nc2ccc(Cl)c(Cl)c2)cc1 | -7.65% | -4.4% | 20.9% | 8.35% | 9.95% | 5.8% |
| CN(C)c1nc2c([nH]1)c(=O)n(C)c(=O)n2C | 22.4% | -15.2% | 2.2% | 5.2% | -10.1% | 5.45% |
| O=C(O)c1cccc([N+](=O)[O-])c1 | -28% | -8% | -21.8% | -27.1% | -23.1% | -27.4% |

| Structure (SMILES) | growth inhibition [1] | growth inhibition [2] | growth inhibition [3] | growth inhibition [4] | growth inhibition [5] | growth inhibition [6] |
| --- | --- | --- | --- | --- | --- | --- |
| CCCCC1C(=O)N(c2ccccc2)N(c2ccccc2)C1=O | -5.2% | -10.6% | -2.65% | -5.75% | -4.2% | -19.1% |
| O=S(=O)(O)c1cc(O)c2c(N=Cc3ccccc3O)c(S(=O)(=O)O)ccc2c1 | 5.15% | -9.6% | 6.55% | -2.45% | 17% | 8.3% |
| O=C(CCl)Nc1ccc2c(c1)C(=O)c1ccc(NC(=O)CCl)cc1C2=O | 6.3% | -4.85% | 4.15% | 1.7% | -21.2% | 21.9% |
| COc1cc(CN)ccc1O | 1.65% | -6.25% | -8.75% | 10.7% | 11.8% | 12.2% |
| O=[N+]([O-])c1ccc(-c2ncc(-c3ccc(Br)cc3)o2)cc1 | -0.1% | -3.3% | 21.9% | 11.6% | 17.2% | 3.45% |
| O=c1cc2oc3cc(O)c(O)cc3c(-c3ccccc3O)c-2cc1O | 26.1% | 2.25% | 44.9% | 32.3% | 41% | 26.4% |
| COC(=O)/C=C/C(=O)NC(N)=O | -19.6% | -41.2% | -22.1% | 9.95% | -17.2% | -8.05% |
| COc1cc(C(N)=O)cc(OC)c1OC | 2.9% | -9.5% | -0.35% | 4.9% | 4.95% | -2.65% |
| COc1ccc(-c2cc(-c3cc(-c4ccc(OC)cc4)nc(N)n3)nc(N)n2)cc1 | -13% | 4.45% | -20.8% | -2.65% | -2.65% | 9.8% |
| COc1ccc(Oc2c(I)cc(CC(NC(C)=O)C(=O)O)cc2I)cc1 (stereo not drawn) | 43.1% | 40.5% | 38.7% | 51.5% | 37.4% | 49.7% |
| CC[N+](C)(CC)CCO | 13.7% | -3.8% | 4.4% | 10.7% | 2.9% | 5.05% |
| O=C(Cc1ccc(OCc2ccccc2)cc1)NCc1ccc2c(c1)OCO2 | 3.2% | -5.5% | -1.2% | -10.8% | 17.5% | -9.5% |
| FC(F)(F)c1ccc2c(c1)N(CCCN1CCN(C3CC3)CC1)c1ccccc1S2 | 99.3% (active) | 99.3% (active) | 99.7% (active) | 99% (active) | 99% (active) | 99.5% (active) |
| O=[N+]([O-])c1ccc(Sc2ccncn2)c([N+](=O)[O-])c1 | 24.7% | 16.6% | 8.9% | -5.55% | -12.3% | 30.8% |
| c1c(-c2cc(C3CC3)[nH]n2)n[nH]c1C1CC1 | -62% | -0.25% | -17.6% | -16.4% | 1.8% | 2.35% |
| O=C(CC(=O)c1ccccc1O)c1ccccc1 | 31.4% | 43.1% | 34.4% | 40.5% | 62.6% | 39.9% |
